Data from PubChem BioAssay (NCATS).
Records with an inconclusive call do not appear. A call without a number means that no potency is given here. Activity calls are given as the source filed them. The call rests on the fitted dose curve.

Assay: Natriuretic polypeptide receptor (hNpr1) antagonism - Pilot counterscreen GloSensor control cell line (AID 1347045)
Details: HEK293 cGMP GloSensor cells, SNP-stimulated luminescence, 20 min; series mostly up to 38.3 µM
Protocol: F. Fan, B. F. Binkowski, B. L. Butler, P. F. Stecha, M. K. Lewis, K. V. Wood, Novel genetically encoded biosensors using firefly luciferase. ACS Chem Biol 3, 346-351 (2008).
PROTOCOL TABLE (as described by Inglese J, Shamu CE and Guy RK. 2007)
SEQUENCE No. (e.g., 1, 2, 3, etc.); […] (e.g., Cells, Incubation, Reagent, etc.); VALUE and DESCRIPTION.
1. Cells. Seed 1500 HEK293 cGMP-sensor cells per well in 4uL into Greiner 1536-well white/solid bottom high base, TC plates.
2. Incubation. Incubate plated cells at 37C in 5% CO2, 95% RH overnight.
3. Reagent. Add 1uL per well GloSensor reagent from Promega (2% final concentration) or CO2 independent media vehicle control to respective columns of Greiner 1536-well plates.
4. Incubation. Incubate plated cells at room temperature for 2 h, protect from light.
5. Compounds. Library compounds and DMSO vehicle control added at 23nL per well, transferred by Pin Tool.
6. Incubation. Incubate plated cells for 30 min. at room temperature, protect from light.
7. Detector. GloSensor baseline pre-read luminescence measured using CCD-based camera (Viewlux).
8. Compound. Add 1uL of sodium nitroprusside (SNP) to 50 uM final concentration to stimulate soluble guanylyl cyclase (GC) or CO2 independent media as vehicle control.
9. Incubation. Incubate treated cells at room temperature for 20 min., protect from light.
10. Detector. GloSensor post-SNP luminescence measured using CCD-based camera (Viewlux).
NOTES (numbers refer to Sequence numbers above; values are from representative experiments)
1. HEK293 cells expressing GIP/pGS-40F were grown to 85-95% confluence (48-72 h) in T175 culture flasks (CO2 independent media supplemented with 10% FBS, 1% Pen/Strep antibiotics, and 1 ug/mL puromycin). Trypsinize and harvest cells from T175 culture flasks and filter through 40 um cell strainer. Cells counted with Invitrogen Countess (30,000,000 - 50,000,000 cells/flask).
2. Cells incubated for 24 h. at 37C in 95% RH incubator with metal lid having gas-exchange holes.
3. Prepare GloSensor Reagent (Promega): Reconstitute GloSensor luciferase substrate by adding 8.2mL Hepes buffer to 250mg substrate, mix well, protect from light and stored at -80C. Prepare a fresh 12% GloSensor solution in CO2 independent supplemented plating media (see above). Mix well and store at ambient temperature, protected from light. 1uL 12% GloSensor Luciferase Reagent added (2% final concentration) to respective columns of 9 x 1536-well Greiner plate with BioRaptr, 1uL CO2 independent plating media added to respective columns as vehicle control with BioRaptr.
4. Cells incubated for 2 h. at ambient temperature, protected from light with metal lid having gas-exchange holes.
5. 23nL of LOPAC128 library compounds (7 plates) or DMSO vehicle control transferred to 9 Greiner white/solid bottom high base, TC plates in 7 interplate 1:5 titrations (see Yasgar, A. et al. 2008) with Pintool. Two of the 9 plates are DMSO-only in compound field at beginning and end of compound library-treated plates.
6. Cells incubated for 30-50 min. at ambient temperature protected from light with metal lid having gas-exchange holes.
7. Read GloSensor + Antagonist/Compound baseline Luminescence on the ViewLux [Exposure, 30 s; Gain, High; Speed, Slow; Binning, 2X]
8. SNP solution prepared at 500 mM (in H2O) stock concentration. From this a working dilution was prepared at 300 uM in CO2 Independent media. 1uL of 300 uM SNP (50 uM final concentration) or CO2 Independent media vehicle control dispensed into respective columns of 9 x Greiner 1536-well white/solid bottom, tissue culture plates with BioRaptr.
9. Cells incubated for 20 min. at ambient temperature, protected from light with metal lid having gas-exchange holes.
10. Read final luminescence on the ViewLux. [Exposure, 30 s; Gain, High; Speed, Slow; Binning, 2X.]
[…]
Potency means the concentration at half of the fitted maximal effect.

Structure (SMILES)	Potency
COC(=O)C1=CO[C@@H](O)[C@@H]2C(CO)=CC[C@H]12	inactive
COc1cccc2c1[C@@H]1CN(CCCCn3c(=O)[nH]c4c(sc5ncc(-c6ccccc6)nc54)c3=O)C[C@@H]1CO2	inactive
CN(C)c1cc2c(Nc3ccc4c(cnn4Cc4ccccc4)c3)ncnc2cn1	inactive
Cc1nn(-c2ccccc2)c(C)c1/C=N/N1CCN(Cc2ccccc2)CC1	inactive
COc1ccccc1N1CCN(CCN2C(=O)CC3(CCCC3)CC2=O)CC1	inactive
O=C1NC(c2cccc([N+](=O)[O-])c2)=CCN1c1ccccc1O	inactive
Nc1ncnc2n[nH]c(Nc3ccc(F)cc3)c12	inactive
C[N+](C)(C)CCO	inactive
N[C@@H](Cn1ccc(=O)c(O)c1)C(=O)O	inactive
Cn1cnc2c(NCc3ccccc3)nc(NCCO)nc21	inactive
NC(N)=NCCCCN=C(N)N	inactive
CC(C)N(CCC(=O)c1ccc2ccccc2c1)Cc1ccccc1	13.1 µM (active)
Brc1ccc([C@H]2CN3CCSC3=N2)cc1	inactive
